Screening data as filed in PubChem.
Sampled rows, rich in hits. Any-hit rate of the full collection: about 7.4%.
Luc counter: Counterscreen for Luciferase (Kinase-Glo TM) Inhibition; Luciferin 4-monooxygenase (Photuris pensylvanica), Q27757; Kinase-Glo luciferase, ATP luminescence, 8 min; Potency, µM (titrated, usually from 38.3 µM), for the others: top-dose activity change, negative = inhibition, most hits filed as inhibitors; 200,000 tested, 0.28% active; note: % is set by controls: 0 for no effect and ±100 for the full control effect; nearly all actives have a fitted effect of over 60% in size
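Compounds were added to a substrate mix at pH 7.2 (50 mM imidazole, 10 uM ATP, within the enzyme's linear range), followed by Kinase-Glo detection reagent; luminescence was measured after 8 minutes at ambient temperature.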
SMN2 splice enh: qHTS Assay for Enhancers of SMN2 Splice Variant Expression | AID 1458, 2008 | HEK293 SMN2-luciferase splicing reporter, luminescence, 30-36 h | Potency, µM (highest dose often 46.1 µM), for the others: at the highest dose activity change, positive = activation, usual class: activators | 210,000 tested, 2.8% active; note: % of control where 0% means no effect; nearly all actives have a fitted effect of over 55% in size
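HEK293 cells carry an SMN2 […]–luciferase reporter in which exon 7 inclusion puts luciferase in frame. Cells were plated 10-12 h before compound addition, then incubated 30-36 h at 37C. ONE-Glo luminescence was read; sodium butyrate at 4.5 mM final served as control.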
FLuc counter: qHTS profiling assay for firefly luciferase inhibitor/activator using purifed enzyme and Km concentrations of substrates (counterscreen for miR-21 project); purified FLuc, Km substrates, luminescence inhibition; 360,000 tested, 6.9% active; Potency, µM (titrated, usually from 57.5 µM), without a hit: at the top dose activity change, negative = inhibition, usual class: inhibitors;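 note: plate controls were vehicle for no effect and reference inhibitor for full effect; nearly all actives have a fitted effect of over 55% in size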
Target sequence (P08659 whole entry, looked up): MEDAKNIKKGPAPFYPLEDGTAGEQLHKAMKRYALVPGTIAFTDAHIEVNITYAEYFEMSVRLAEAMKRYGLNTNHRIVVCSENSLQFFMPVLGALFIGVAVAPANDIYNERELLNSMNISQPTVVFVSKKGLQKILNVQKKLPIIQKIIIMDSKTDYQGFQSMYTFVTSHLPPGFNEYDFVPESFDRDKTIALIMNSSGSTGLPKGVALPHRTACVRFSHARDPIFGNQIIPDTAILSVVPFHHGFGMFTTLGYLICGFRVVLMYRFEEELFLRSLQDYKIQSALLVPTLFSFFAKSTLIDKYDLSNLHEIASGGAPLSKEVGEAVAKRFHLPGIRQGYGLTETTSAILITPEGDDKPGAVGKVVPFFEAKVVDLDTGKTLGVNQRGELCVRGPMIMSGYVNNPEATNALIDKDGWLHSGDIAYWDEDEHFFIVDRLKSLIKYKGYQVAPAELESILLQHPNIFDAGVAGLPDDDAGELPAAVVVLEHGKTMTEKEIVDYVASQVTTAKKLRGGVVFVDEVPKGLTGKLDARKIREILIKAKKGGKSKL
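Purified P. pyralis luciferase (10nM final) with 10uM D-luciferin and 10uM ATP (Km levels) in 50mM Tris acetate pH 7.5, 10mM Mg acetate, 0.01% Tween-20, 0.05% BSA; qHTS 6-point titration, ~60 µM downward; luminescence read.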
Rab9 prom act: qHTS Assay for Rab9 Promoter Activators; 320,000 tested, 2.8% active; AID 485297, 2010; Huh7 Rab9 promoter-luciferase reporter, luminescence, 24 h; Potency, µM (highest dose often 9.22 µM), without a hit: at the top dose activation, negative = inhibition, hits mostly activators; note: % of control where 0% means no effect; nearly all actives have a fitted effect of over 60% in size
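Luminescence from Amplite-detected luciferase (10 minutes, ambient) reports Rab9 promoter activation. Before that, stable Rab9-luciferase Huh7 cells (1500/well, reduced-serum OP-MEM I plus 10% FBS) were exposed to compound for 24 hours at 37C.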
NPC1 promoter act: qHTS Assay for NPC1 Promoter Activators. Potency, µM (titrated, usually from 9.22 µM), inactives show at the top dose activation, usual class: activators. 320,000 tested, 2.4% active. Huh7 NPC1 promoter luciferase reporter, 24 h; note: % of control where 0% means no effect; nearly all actives have a fitted effect of over 60% in size
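Huh7 reporter cells (NPC1 promoter driving luciferase) are dosed with compound for 24 h at 37 °C, 5% CO2; luciferase detection reagent is then added and luminescence measured after 10 min at ambient temperature.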
ELG1 genotoxic: qHTS screen for small molecules that induce genotoxicity in human embryonic kidney (HEK293T) cells expressing luciferase-tagged ELG1; 330,000 tested, 1.3% active; Potency, µM (series often up to 46 µM), for the others: at the top dose activity change, positive = activation, hits mostly activators; HEK293T ELG1-luciferase reporter, luminescence, 16 h; note: % of control where 0% means no effect; nearly all actives have a fitted effect of over 60% in size
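After overnight (16 hr) compound treatment at 37 °C, ELG1-luciferase HEK293T cells were lysed with ONE-Glo; luminescence quantified 30 min later at room temperature.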
* hit, by the source's call; ? = inconclusive; . = not tested or not shown; [ ] = remark or other dose. Calls come from the whole dose curve; as a rule, active = well fitted curve in the direction sought with a large enough effect; inconclusive = small, poorly fitted or top-dose-only effect, or another doubt; inactive = no such curve, though single readings can be large; an effect the other way counts as inactive or inconclusive. Potency is the fitted concentration of half-maximal effect.

SMILES	Luc counter	SMN2 splice enh	FLuc counter	Rab9 prom act	NPC1 promoter act	ELG1 genotoxic
CCc1ccc(C(c2ccccc2)c2c[nH]c3ccc(C)cc23)s1 (centres undefined)	.	-38.2%	?	.	.	.
CCc1c(C)sc(NC(=O)c2cc(C(C)C)on2)c1C#N	2.2%	2.8%	?	-2.8%	10.5%	5.6%
COc1ccc(-n2nc(C(=O)NCC(=O)NCCCN3CC(C)CC(C)C3)c3ccccc3c2=O)cc1 (centres undefined)	.	.	2.1%	-4.0%	1.6%	4.2%
COc1ccc(CCNCc2c(C(=O)O)c(C)n(Cc3c(F)cccc3Cl)c2C)cc1OC	.	-1.5%	0.3%	.	.	.
O=C(Nc1ccc(SC(F)F)cc1)c1ccccc1F	-3.1%	17.8µM*	13.5µM*	1.78µM*	2.51µM*	?
O=C(N/N=C/c1ccccn1)c1cccc([N+](=O)[O-])c1	-0.2%	10.5%	-17.0%	3.8%	-5.1%	?
O=C(Oc1ccc(Oc2ccccc2)cc1)N1CCC(O)CC1	.	.	16.9µM*	?	?	?
COc1cccc(C(=O)Nc2ccc3c(c2)OCO3)c1OC	.	.	9.53µM*	1.58µM*	1.41µM*	?
COc1ccc2oc(=O)c(-c3cn4ccc(C)cc4n3)cc2c1	-4.3%	-9.9%	?	3.16µM*	?	20.6µM*
CC(C)CN1CC(COCc2ccccc2)Oc2ccccc2S1(=O)=O (centres undefined)	.	.	.	.	.	-1.4%
COc1ccc(-c2csc(Nc3cccc(C)n3)n2)cc1	.	.	2.69µM*	0.891µM*	0.891µM*	4.61µM*
O=C(CSc1nc2ccccc2o1)N/N=C/c1ccccc1	-2.2%	-3.6%[1.84 µM]	-1.5%	1.5%	-2.3%	16.3%
Cc1ccc2nc(N/N=C/c3ccco3)cc(C)c2c1	-3.1%	.	2.69µM*	2.51µM*	2.82µM*	9.2%
COc1cccc(-c2cc(C(=O)Nc3ccncc3)c3ccccc3n2)c1	.	.	16.9µM*	-2.4%	-1.0%	-12.7%
Cc1ccc(CNC(=O)CN(C(=O)C2(C)CC(=O)N=C3C=CC=CN32)c2cccc(C)c2C)cc1 (centres undefined)	.	.	-0.5%	0.2%	-2.9%	1.4%
CCN(CC)S(=O)(=O)c1cccc(-c2nc3n(n2)Cc2ccccc2-3)c1	-3.7%	-16.5%	12µM*	?	?	5.3%
O=C(OCC(=O)N1CCCCC1)c1c[nH]c2ccccc12	.	.	16.9µM*	?	24.3%	?
CS(=O)(=O)N(Cc1ccc(Cl)cc1)c1ccc(C(=O)NCCC2=CCCCC2)cc1	-0.7%	0.0%	2.0%	-2.4%	0.9%	0.5%
c1cncc(-c2nnc(-c3ccco3)o2)c1	-1.0%	22.4%	-0.4%	-5.6%	-2.2%	?
Cc1cc(C)c(C)c(S(=O)(=O)NCCC(=O)O)c1C	0.0%	.	.	.	.	.
C(=N\N1CCOCC1)/c1cn(-c2ccccc2)nc1-c1ccccc1	-3.4%	22.7%	23.9µM*	5.5%	11.8%	-0.8%
CC(=O)Nc1ccc(S(=O)(=O)NC(C)C(=O)NCCc2ccc(F)cc2)cc1 (centres undefined)	6.6%	5.9%	8.9%	-1.1%	-0.1%	-0.9%
COc1ccc(C(=O)Nc2cccc(/C(C)=N/NC(=O)c3ccc([N+](=O)[O-])cc3)c2)cc1OC	0.5%	-4.7%	5.36µM*	1.6%	6.6%	11.9%
COc1ccc(C(=O)Nc2cccc(-c3ccc(N4CCOCC4)nn3)c2)cc1OC	.	.	0.757µM*	2.82µM*	?	10.3%
COc1cc(/C=N/NC(=O)c2ccncc2)ccc1OC(=O)c1ccccc1Cl	-1.0%	-0.6%	?	-11.7%	-6.2%	-2.9%
COc1ccc(C(=O)O/N=C(\C)c2ccccc2)cc1	12.6µM*	-3.2%	0.675µM*	2.4%	4.3%	1.8%
